Bioassay records deposited in PubChem BioAssay by National Center for Advancing Translational Sciences (NCATS).
Shiga toxin inh – blocks Shiga toxin action in Vero cells; Vero cells, Shiga toxin protein synthesis inhibition reporter; inhibition, % at 38.7 µM; 290,000 tested, 9.2% active; in the data active = inhibition mostly above about 28%, no sharp cut-off; inactive = mostly below about 43%; note: 0% is about no effect
LmPK inhibitor – inhibitors of Leishmania mexicana pyruvate kinase | Q27686 | purified LmPK, Kinase-Glo ATP luminescence, 1 h | Potency, µM (doses to about 57.5 µM), inactives show top-dose activity change, negative = inhibition, usual class: inhibitors | 290,000 tested, 0.37% active | AID 1721; note: potency is the fitted concentration of half-maximal effect; % is set by controls: 0 for no effect and ±100 for the full control effect
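In 50 mM imidazole pH 7.2 with 7 mM MgCl2, LmPK (0.1 nM) turned over PEP (0.5 mM) and ADP (0.1 mM) for 1 h at room temperature. Luciferase read-out of ATP.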
Tb PYK inh – T. brucei pyruvate kinase inhibition; Q57TT1; TbPYK enzyme, Kinase-Glo Plus ATP luminescence, 45 min; Potency, µM (doses to about 76.8 µM), without a hit: at the top dose activity, negative = inhibition, most hits filed as inhibitors; 410,000 tested, 0.12% active; AID 624173; note: potency is the fitted concentration of half-maximal effect; % is set by controls: 0 for no effect and ±100 for the full control effect; nearly all actives have a fitted effect of over 50% in size
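Activity of T. brucei pyruvate kinase was followed by Kinase-Glo Plus luminescence after the enzyme reacted 45 min at room temperature with 130 uM ADP (final) and substrate. Test compounds were added before ADP at multiple concentrations.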
RE007 growth inh – less growth of the S. pombe RE007 Vpr strain; S. pombe RE007 Vpr strain, BacTiter-Glo ATP luminescence, 24 h; Potency, µM (highest dose often 92.2 µM), for inactives: at the top dose activity change, negative = less growth, usual class: inhibitors; 360,000 tested, 0.21% active; active = well fitted falling curve with a large enough effect; inconclusive = small, poorly fitted or top-dose-only effect; inactive = no such curve, though single readings can be large or run the other way; note: potency is the fitted concentration of half-maximal effect; % is set by controls: 0 for no effect and ±100 for the full control effect; nearly all actives have a fitted effect of over 50% in size
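Fission yeast RE007 carrying one integrated HIV-1 vpr copy, seeded at OD 0.01 in PMG+AL medium with 23 nL pinned compound. Grown 24 h at 30 degrees; viability read by BacTiter-Glo luminescence after 5 min.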
FBPA Giardia inh – inhibitors of Giardia lamblia fructose-1,6-bisphosphate aldolase | A8B2U2 | purified Giardia FBPA | Potency, µM (doses to about 59.6 µM), inactives show at the highest dose activity, negative = inhibition, actives largely listed as inhibitors | 290,000 tested, 0.71% active; note: potency is the fitted concentration of half-maximal effect; % is set by controls: 0 for no effect and ±100 for the full control effect; nearly all actives have a fitted effect of over 55% in size
Target sequence (A8B2U2 whole entry, looked up): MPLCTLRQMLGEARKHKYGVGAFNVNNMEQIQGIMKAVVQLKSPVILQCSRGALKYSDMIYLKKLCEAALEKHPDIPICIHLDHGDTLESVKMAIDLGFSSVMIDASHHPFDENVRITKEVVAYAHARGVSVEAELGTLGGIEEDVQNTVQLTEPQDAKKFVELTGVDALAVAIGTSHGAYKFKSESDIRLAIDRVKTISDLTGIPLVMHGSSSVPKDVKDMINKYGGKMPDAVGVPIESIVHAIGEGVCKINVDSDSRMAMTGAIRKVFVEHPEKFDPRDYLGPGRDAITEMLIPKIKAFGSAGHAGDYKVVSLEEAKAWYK
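40 nM FBPA preincubated 10 min at RT with compound (up to 57.5 uM final), then substrate plus GAPDH/TPI/NAD/arsenate coupling and diaphorase/resazurin added. Fluorescence read after 20 min at RT, 525/598 nm.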
Cycloheximide cs – counter-screen for Shiga toxin inhibitors: cycloheximide protein synthesis inhibition. AID 2314. max response, %. 300,000 tested, 12% active. cell reporter, cycloheximide protein synthesis inhibition counterscreen; in the data active = max response mostly above about 13%, no sharp cut-off; inactive = mostly below about 14%; note: read at 38.3 µM for the half of the compounds with a filed dose; 0% is about no effect
Starred values were filed as active, the others as inactive; ? = inconclusive; · = no result given; [ ] = another dose, or the depositor's remark. The sample as a whole holds a higher share of hits than the screen did. Unless noted, calls come from the whole dose curve; as a rule, active = well fitted curve in the direction sought with a large enough effect; inconclusive = small, poorly fitted or top-dose-only effect, or another doubt; inactive = no such curve, though single readings can be large; an effect the other way counts as inactive or inconclusive.

SMILES	Shiga toxin inh	LmPK inhibitor	Tb PYK inh	RE007 growth inh	FBPA Giardia inh	Cycloheximide cs
CS(=O)(=O)Nc1ccc(C(=O)Nc2ccc3c(c2)OCO3)cc1	53*	-10%	0%	11%	0%	26*
Nc1nc2[nH]cc(CCc3ccc(C(=O)NC(CCC(=O)O)C(=O)O)cc3)c2c(=O)[nH]1 (stereo not given)	·	·	2%	·	·	·
Cc1ccc(Nc2nnc(-c3ccccc3N)o2)cc1C	41*	2%	-2%	4%	-2%	26*
Cn1cnnc1SCc1ccc(C(=O)NN)cc1	48	-9%	-2%	11%	-4%	45*
CSc1nsc(SCC(=O)Nc2ccccc2)n1	34	-6%	0%	5%	1%	40*
O=C(Nc1cccc2ccccc12)c1ccccc1	96*	3%	0%	-2%	-2%	42*
COc1ccc(N2CCN(C(=O)CSc3ncccc3-c3nc4ccccc4[nH]3)CC2)cc1	24	-1%	-4%	-9%	-11%	21*
O=C(CSc1nc2ccccc2nc1Cc1ccc(Cl)cc1)NCCc1ccccc1	·	·	0%	·	·	·
Cc1ccc(NC(=S)N/N=C2\CCCCC2C)cc1 (stereo not given)	95*	0%	-7%	7%	-16%	44*
O=C(/C=C/c1ccccc1Cl)Nc1ccc2c(c1)C(=O)NC2=O	58*	8%	-2%	12%	-7%	16
O=C(Nc1ccc(Cl)cc1)C1C2CCCCC21 (stereo not given)	67*	2%	3%	6%	-1%	48*
CCn1ncc(Br)c1C(=O)Nc1ccc(C(=O)OC(C)C)cc1	42	2%	0%	-17%	-2%	27*
OC(CN1CCCCC1)c1cc(-c2ccccc2)on1 (stereo not given)	·	·	-5%	·	·	·
CC1CCCC(C)N1C(=O)COC(=O)c1ccc2c(c1)OCO2 (stereo not given)	43	0%	3%	2%	3%	17*
O=C(CCSc1nnnn1-c1ccccc1)N1CCOCC1	36*	-9%	-3%	-18%	3%	15
CCOc1ccccc1-c1nnc2n1N=C(c1ccc(OC)cc1)CS2	-5	·	·	·	0%	-10
COc1ccc(N2C(=O)c3ccccc3NC23CCC(C)CC3)cc1 (stereo not given)	54	2%	-5%	9%	7%	32*
CCC(=O)Nc1nnc(C)s1	15	-4%	2%	14%	-5%	-3
S=c1[nH]nc([C@@H]2C[C@H]2c2ccccc2)n1-c1ccccc1	-6	?	4µM*	-20%	6%	-3
CN(C)c1ccc(-c2nccc(NCc3cccs3)n2)cc1	·	·	·	·	-24%	·
Cc1ccc(N2C(=O)CC(Sc3ccccc3C(=O)O)C2=O)cc1C (stereo not given)	16	-2%	1%	14µM*	13%	-2
CC(=O)c1c(C)[nH]c(C2=NNC(=NCc3ccccc3)SC2)c1C	23	-6%	-19%	8%	-20%	15
COc1ccc(NC(=O)C2CCN(S(=O)(=O)c3ccc4[nH]c(=O)ccc4c3)CC2)c(OC)c1	·	·	-1%	·	·	·
CC(C)=CC(=O)Oc1ccc(C(=O)N(C)c2ccccc2I)cc1	18	·	·	·	5%	-2
Cc1sc2nc3c4ccccc4c(NCc4ccco4)nn3c(=O)c2c1C	135*	-9%	-9%	0%	-11%	73*
SMILES	Shiga toxin inh	LmPK inhibitor	Tb PYK inh	RE007 growth inh	FBPA Giardia inh	Cycloheximide cs
COc1ccc(Cc2nnc(Nc3ccc(C)cc3)o2)cc1OC	-9	8%	2%	0%	-9%	-3
Cc1ccc(S(=O)(=O)Oc2ccc(/C=N/NC(=O)c3nn(C)cc3Cl)cc2)cc1	21	2%	2%	10%	-1%	9
CC(OCc1ccccc1)C(NC(=O)OC(C)(C)C)C(=O)NC1COC2CC(n3cc(F)c(=O)[nH]c3=O)OC12 (stereo not given)	11	·	·	·	0%	-6
CS(=O)(=O)N1CCc2cc(C(=O)Nc3ccccc3Cl)ccc21	37	-5%	7%	-4%	-2%	27*
Cc1ccccc1-c1ccc2ncnc(NCc3cccs3)c2c1	·	·	·	·	-17%	·
C=CCN=C1NN=C(c2cc(C)n(CC=C)c2C)CS1	10	?	?	0%	-10%	28*
O=C(NCc1ccccc1)c1ccc(NC(=O)c2ccco2)cc1	6	-8%	-7%	7%	·	-4
CC1CCN(CCCn2c(=S)[nH]c3c(sc4ccc([N+](=O)[O-])cc43)c2=O)CC1	-17	5%	-8%	6%	-20%	-2
COc1cc(Br)c(/C=C(\C#N)c2nc3ccccc3[nH]2)cc1OC	·	·	5%	·	·	·
COc1nc(-c2ccc(C)cc2)ccc1-c1noc(-c2ccccc2Br)n1	·	·	1%	·	·	·
Cc1cc(C(=O)Nc2c(C)nc3ccccn3c2=O)ccc1[N+](=O)[O-]	·	·	2%	·	·	·
Cc1ccc(N=C2C(=O)Nc3ccccc32)cc1	-3	-5%	7%	·	-12%	-2
CCOC(=O)/C=C/c1ccc2oc3ccccc3c(=O)c2c1	76*	1%	-3%	-15%	-14%	49*
CC(=O)c1c(C)[nH]c(C(=O)Nc2ccc(C)cc2Br)c1C	66*	11%	0%	-8%	0%	25*
COc1ccc(-c2nc(CSCC(=O)N3CCN(c4ccc(F)cc4)CC3)c(C)o2)cc1	·	·	0%	·	·	·
O=C(Nc1ccccc1[N+](=O)[O-])C1COc2ccccc2O1 (stereo not given)	38*	-7%	-2%	-11%	7%	27*
Cc1cc(C)cc(N2C(=O)CC(N3CCOCC3)C2=O)c1 (stereo not given)	-15	-1%	-1%	-10%	2%	-1
N#Cc1c(Cl)nsc1NC(=O)c1ccccc1	132*	5%	3%	?	13%	31*
O=c1[nH]c2cc3c(cc2cc1C(c1nnnn1Cc1ccccc1)N1CCCCCC1)OCCO3 (stereo not given)	-14	16%	4%	-9%	-16%	-4
O=C(Cn1sc2ccccc2c1=O)Nc1ccc(Br)cc1	·	·	7.9µM*	50%	·	·
COc1ccccc1-c1oc2ccccc2c(=O)c1OC	·	·	·	·	5%	·
COc1ccc(OC)c(CNC(=O)Cc2ccc(NC(=O)N3CCSc4ncccc43)cc2)c1	·	·	-2%[15.4 µM]	·	·	·
O=C(NCc1ccco1)c1cc2c(s1)CCCCC2	115*	-6%	-7%	-16%	21%	57*
CCOC(=O)CNC(=O)N1CCCN(S(=O)(=O)c2ccc3c(ccn3CC)c2)CC1	·	·	-5%	·	·	·
COc1ccc(CSc2ncnc3sccc23)cc1F	55*	7%	-9%	-8%	0%	12
COc1ccccc1OCCOCCOc1ccc(C)cc1[N+](=O)[O-]	-13	-1%	-7%	·	0%	-1
c1ccc2sc(NC3=NCN(C4CCCCCC4)CN3)nc2c1	-7	0%	10%	11%	0%	-2
